CHT block: inhibitors of human choline transporter CHT | 310,000 tested, 0.86% active | CHT-expressing cells, membrane potential dye, choline response; hits give low values | B-score at 10 µM;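 active means B-score over 3 SD under the library average, and starting fluorescence ratio not unusually high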;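 further: choline stimulus applied at its EC90 after an EC20 pre-addition; B-score computed on integrated fluorescence ratio after choline addition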
TMEM16A inh: blocks the mouse calcium-activated chloride channel TMEM16A; Q8BHY3; HEK293 TMEM16A/YFP iodide influx fluorescence, ionomycin; normalized B-score (activity score, 25-100; higher = stronger inhibition) at 10 µM; 310,000 tested, 1.2% active; AID 588511;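 active means ratio plate-corrected score three or more library SD toward inhibition, starting fluorescence score within five deviations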;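 further: score derived from kinetic fluorescence span divided by baseline fluorescence per well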
Target sequence (Q8BHY3 whole entry, looked up): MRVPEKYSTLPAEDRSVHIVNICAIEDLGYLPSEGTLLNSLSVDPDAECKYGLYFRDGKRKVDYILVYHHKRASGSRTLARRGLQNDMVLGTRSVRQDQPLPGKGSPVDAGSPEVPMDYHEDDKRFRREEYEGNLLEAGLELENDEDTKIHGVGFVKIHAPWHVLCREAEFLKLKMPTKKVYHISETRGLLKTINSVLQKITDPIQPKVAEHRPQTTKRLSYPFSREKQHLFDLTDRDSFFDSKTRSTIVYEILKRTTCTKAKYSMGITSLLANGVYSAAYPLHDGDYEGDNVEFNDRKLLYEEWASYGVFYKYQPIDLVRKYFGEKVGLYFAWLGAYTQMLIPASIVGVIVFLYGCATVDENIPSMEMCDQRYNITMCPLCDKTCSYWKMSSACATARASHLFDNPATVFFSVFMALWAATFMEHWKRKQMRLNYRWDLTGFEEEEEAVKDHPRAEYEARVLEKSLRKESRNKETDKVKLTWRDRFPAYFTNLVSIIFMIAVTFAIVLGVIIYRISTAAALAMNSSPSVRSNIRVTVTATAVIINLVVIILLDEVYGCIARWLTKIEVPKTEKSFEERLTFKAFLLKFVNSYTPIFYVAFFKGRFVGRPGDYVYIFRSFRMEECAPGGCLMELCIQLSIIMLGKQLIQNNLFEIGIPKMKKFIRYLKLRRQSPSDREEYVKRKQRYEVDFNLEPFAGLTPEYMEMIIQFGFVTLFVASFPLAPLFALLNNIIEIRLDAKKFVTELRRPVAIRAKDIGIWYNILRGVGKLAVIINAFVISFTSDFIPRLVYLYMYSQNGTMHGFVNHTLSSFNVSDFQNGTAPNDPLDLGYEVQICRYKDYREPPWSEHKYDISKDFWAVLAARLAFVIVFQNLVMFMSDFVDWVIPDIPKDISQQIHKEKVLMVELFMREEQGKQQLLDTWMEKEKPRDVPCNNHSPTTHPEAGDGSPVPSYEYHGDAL
CHT PAM: allosteric activators of human choline transporter CHT; 310,000 tested, 0.49% active; CHT-expressing cells, membrane potential dye, choline EC20; hits give high values; LV-AA mutant CHT in HEK293 cells; Q9GZV3; B-score at 10 µM; AID 488977;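 active means initial fluorescence not abnormally high and integrated response B-score, plate-corrected, over 3 SD above library mean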
TMEM16A act: mouse TMEM16A channel activation, primary screen. B-score at 10 µM. HEK293 TMEM16A/YFP-H148Q/I152L, iodide quench fluorescence; hits give low values. Q8BHY3. 340,000 tested, 0.3% active;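 active means fluorescence-ratio B-score plate-corrected deviation score at least 3 library SD below zero, with starting fluorescence score within 5 deviations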;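 further: channel opened by trigger with iodide after compound preincubation; score built on the fluorescence ratio of max minus min over baseline; more negative score means more quench and so TMEM16A activation or potentiation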
TMEM16A reconf: reconfirmed blocker of mouse TMEM16A calcium-activated chloride channel. shares compounds with TMEM16A inh. HEK293 TMEM16A/YFP-H148Q, iodide quench fluorescence; ionomycin added to raise cell calcium. inhibition, % at 10 µM. 2,300 tested, 39% active. AID 652189;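 active means mean duplicate percent inhibition, scaled so buffer wells are 0 and the reference blocker 100, over three buffer SD above buffer mean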
TMEM16A Ca cntr: calcium mobilization counter-screen hit for TMEM16A inhibitor series; shares compounds with TMEM16A inh; TMEM16A/YFP HEK293, Fluo4 calcium mobilization; calcium response (% of ionomycin), % at 10 µM; 2,300 tested, 2% active; AID 652231;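 active means duplicate-averaged calcium signal over 20% of the ionomycin maximum, relative to buffer baseline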;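 further: each well's signal is peak minus trough fluorescence divided by its pre-addition baseline; 0% = buffer wells and 100% = ionomycin wells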
YFP-HEK293 quench: parental YFP-HEK293 iodide quench counter-screen activity; YFP ratio F(max-min)/F0 at 10 µM; ionomycin; shares compounds with TMEM16A inh; 2,300 tested, under 10 active; AID 652233;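 active means yellow fluorescent protein signal ratio exceeding the buffer control mean by over 5 SD of those controls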;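 further: ratio is mean of duplicate wells from kinetic YFP trace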
ClC-1 rat inh: rat ClC-1 inhibition, TMEM16A specificity screen | shares compounds with TMEM16A inh | CHO ClC-1-YFP, iodide influx fluorescence quench; iodide control reads 0, buffer control 100 | ratio percent, % at 10 µM | 2,300 tested, under 10 active | AID 652236;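 active means duplicate-mean ratio percent above the mean of iodide-only control wells, which defines zero, plus 5 of their SD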;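 further: higher percent means stronger block of ClC-1 iodide influx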
An asterisk follows results filed as active; i = inactive; . = not tested or not shown. Rows were chosen to be rich in hits. Some 2.4% of all compounds tested hit in one or more screens of this group.

SMILES | CHT block | TMEM16A inh | CHT PAM | TMEM16A act | TMEM16A reconf | TMEM16A Ca cntr | YFP-HEK293 quench | ClC-1 rat inh
CCOC(=O)c1ccc2ncc(C(=O)OCC)c(NCCN3CCOCC3)c2c1 | i | i | i | i | . | . | . | .
Cc1cccc2cc3c(N)c(C(=O)Nc4ccc(N5CCOCC5)cc4)sc3nc12 | i | i | i | i | i | i | -1.1 | 0
Cc1ccc(-n2c(C)cc(C(=O)COC(=O)c3c(C)noc3C)c2C)cc1 | i | 100* | i | i | i | i | -0.97 | -16
O=C1c2ccccc2C(O)(c2ccccc2)N1C1CC1 (stereo unspecified) | i | i | i | i | . | . | . | .
COc1ccc(Nc2nc(NCC3CCCO3)c3ccccc3n2)c(OC)c1 (stereo unspecified) | i | i | i | i | . | . | . | .
CC(OC(=O)CNC(=O)c1ccc2ccccc2c1)C(=O)NC1CCCCC1C (stereo unspecified) | i | i | i | i | . | . | . | .
CC(C)(C)c1ccc(-c2noc(CCC(=O)Nc3cccnc3)n2)cc1 | i | 100* | i | i | 18%* | i | -0.92 | -6
COc1ccc(-c2nn(CCC(=O)O)cc2/C=N/NC(N)=S)cc1 | i | i | i | i | . | . | . | .
COc1ccc(/C=C2\N=C(SC)N(c3ccccc3OC)C2=O)cc1 | i | i | i | i | . | . | . | .
Cc1ccccc1-c1cc(-c2ccccc2O)n[nH]1 | i | 25* | i | i | i | i | -1.2 | -14
Cc1cc(O)c(C(C)C)cc1N=Nc1ccccc1C(=O)O | i | i | i | i | 38%* | i | -0.73 | -8
O=C(NC1CCCc2ccccc21)N[C@@H](Cc1ccccc1)C(=O)O (stereo partly specified) | i | i | i | i | . | . | . | .
CCOC(=O)c1ccc(NC(=S)N2CCSC2c2ccc(Br)cc2)cc1 (stereo unspecified) | i | 25* | i | -6.5* | 82%* | i | -1.1 | -2
Cc1c(NC(=O)Cn2ccc([N+](=O)[O-])n2)c(=O)n(-c2ccccc2)n1C | i | i | i | i | . | . | . | .
Cc1onc(-c2ccccc2)c1C(=O)NC(=S)NNC(=O)c1cc(-c2ccc(F)cc2)n[nH]1 | i | 25* | i | i | i | i | -0.84 | 2
COCc1ccc(C(=O)Nc2cccc(S(=O)(=O)N(C)c3ccccc3)c2)cc1 | . | . | . | i | . | . | . | .
Cc1cccc(NC(=O)c2ccc(C(=O)c3ccccc3)cc2)n1 | i | 100* | i | i | 47%* | i | -0.95 | -18
O=C(Nc1ccc2c(c1)OCCO2)C1CCC1 | i | 100* | i | i | i | i | -0.99 | 4
Brc1ccc(-c2nnc(Cc3ccccc3)o2)cc1 | i | i | i | i | . | . | . | .
C=CCNC(=O)CSc1nc2ccccc2c(=O)n1CCc1ccc(OC)c(OC)c1 | i | i | i | i | . | . | . | .
COc1ccccc1N1CCN(c2ncnc3c2oc2ccccc23)CC1 | i | 100* | i | i | i | i | -1 | -8
Cc1cccc2nc(-c3ccco3)c(Nc3ccc4c(c3)OCO4)n12 | i | i | i | i | . | . | . | .
C=CCN(C(=O)c1cccc(S(=O)(=O)N2CCN(C)CC2)c1)c1nc(-c2ccccc2)cs1 | i | 100* | i | i | 20%* | i | -1 | -7
CC1(c2ccc(OC(F)F)cc2)NC(=O)N(CC(=O)Nc2ccc(F)cc2)C1=O (stereo unspecified) | i | i | i | i | . | . | . | .
COc1ccccc1N1CCN(C(c2ccc(Cl)cc2)c2nnnn2C(C)(C)C)CC1 (stereo unspecified) | i | 100* | i | i | i | i | -1.2 | -22
SMILES | CHT block | TMEM16A inh | CHT PAM | TMEM16A act | TMEM16A reconf | TMEM16A Ca cntr | YFP-HEK293 quench | ClC-1 rat inh
CCN(Cc1ccccc1)C(c1ccc(C)cc1)c1nnnn1C(C)(C)CC (stereo unspecified) | i | 100* | i | i | i | i | -1.5 | 0
COc1cccc(/C=C2\CCC(C3CCCC3)C2=O)c1OC (stereo unspecified) | i | 25* | i | i | 18%* | i | -0.98 | -8
CCOc1ccccc1CN1CCCC(CNS(=O)(=O)c2ccc(OC)cc2)C1 (stereo unspecified) | i | i | i | i | . | . | . | .
Cc1ccc(S(=O)(=O)N2[C@@H](c3ccc(F)cc3)C(C(=O)O)=CC[C@H]2c2ccc(Cl)cc2)cc1 | i | 25* | i | i | i | i | -0.95 | -14
CCN(CC)S(=O)(=O)c1ccc(-c2nnc(SCC(=O)Nc3cc(OC)cc(OC)c3)o2)cc1 | i | 100* | i | i | i | i | -1.4 | 4
CCc1ccc(C2CC(=O)N(c3ccc(F)cc3)C3=C2C(=O)OC3)cc1 (stereo unspecified) | i | i | i | i | . | . | . | .
Cc1cccc(CCN2C(N(C)C)=NC[C@@H]2Cc2ccccc2)c1 | . | . | . | i | . | . | . | .
Cc1cccc(CN2C(=O)N/C(=C/c3ccc(C)s3)C2=O)c1 | i | i | i | i | i | i | -0.84 | 8
O=C(Nc1cccc(Cl)c1)N1CCN(Cc2ccccc2)CC1 | i | 100* | i | i | i | i | -1.1 | -8
NS(=O)(=O)c1cc2c(cc1Cl)NC(Cc1ccccc1)NS2(=O)=O (stereo unspecified) | i | i | i | i | i | i | -0.92 | -10
CC(=O)Nc1ccc(S(=O)(=O)N2CCN(CCCOc3ccccc3Cl)CC2)cc1 | i | 25* | i | i | i | i | -1.1 | -6
CC1=NN(c2ccccc2)C(=O)/C1=C\C=C1\N(C)c2ccccc2C1(C)C | i | i | i | i | 30%* | i | -0.82 | 4
CCC(C(=O)N1CCN(C(=O)c2ccco2)CC1)c1ccccc1 (stereo unspecified) | i | 100* | i | i | i | i | -0.97 | -22
CCOc1ccc(-c2cc(C(=O)NCCCN3CCOCC3)c3ccccc3n2)cc1 | i | i | i | i | . | . | . | .
C=CCn1c(SCc2csc(-c3ccc(Cl)cc3)n2)nnc1-c1ccccc1OC | i | i | i | i | . | . | . | .

From PubChem
